Reference: ChEMBL document CHEMBL2218924, “A broad activity screen in support of a chemogenomic map for kinase signalling research and drug discovery” (Biochem J, 2013)

How the values were obtained:
[1] = target: T1, Ephrin type-A receptor 3 (Homo sapiens) (UniProt P29320); details: at 10 µM
T1 sequence (whole entry): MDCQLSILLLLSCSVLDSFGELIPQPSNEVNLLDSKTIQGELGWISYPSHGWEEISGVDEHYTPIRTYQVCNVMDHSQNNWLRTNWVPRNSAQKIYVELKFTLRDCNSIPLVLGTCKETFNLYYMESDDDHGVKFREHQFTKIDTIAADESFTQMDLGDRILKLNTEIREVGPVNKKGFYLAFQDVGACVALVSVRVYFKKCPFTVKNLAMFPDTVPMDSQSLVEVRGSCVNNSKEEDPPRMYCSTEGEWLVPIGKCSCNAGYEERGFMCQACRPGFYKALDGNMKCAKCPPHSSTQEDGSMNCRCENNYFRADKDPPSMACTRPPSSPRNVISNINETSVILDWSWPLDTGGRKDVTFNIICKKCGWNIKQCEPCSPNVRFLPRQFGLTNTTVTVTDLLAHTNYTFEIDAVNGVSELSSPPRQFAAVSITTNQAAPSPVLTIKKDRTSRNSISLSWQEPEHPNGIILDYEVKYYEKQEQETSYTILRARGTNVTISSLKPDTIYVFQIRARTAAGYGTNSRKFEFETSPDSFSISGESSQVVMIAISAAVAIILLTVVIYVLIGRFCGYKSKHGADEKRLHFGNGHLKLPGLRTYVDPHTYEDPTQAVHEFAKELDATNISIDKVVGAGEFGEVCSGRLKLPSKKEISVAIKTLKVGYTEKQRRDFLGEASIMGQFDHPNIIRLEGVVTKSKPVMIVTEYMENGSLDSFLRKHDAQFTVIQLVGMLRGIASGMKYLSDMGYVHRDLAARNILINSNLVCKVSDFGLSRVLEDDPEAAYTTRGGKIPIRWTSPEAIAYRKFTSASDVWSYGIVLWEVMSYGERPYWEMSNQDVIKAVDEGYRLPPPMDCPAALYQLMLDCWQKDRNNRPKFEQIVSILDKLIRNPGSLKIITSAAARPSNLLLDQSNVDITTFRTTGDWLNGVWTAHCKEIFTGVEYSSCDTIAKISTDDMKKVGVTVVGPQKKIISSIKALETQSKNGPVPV

[2] = target: Ephrin type-A receptor 4 (Homo sapiens) (UniProt P54764); details: at 1 µM
Sequence of Ephrin type-A receptor 4 (Homo sapiens) (P54764 whole entry): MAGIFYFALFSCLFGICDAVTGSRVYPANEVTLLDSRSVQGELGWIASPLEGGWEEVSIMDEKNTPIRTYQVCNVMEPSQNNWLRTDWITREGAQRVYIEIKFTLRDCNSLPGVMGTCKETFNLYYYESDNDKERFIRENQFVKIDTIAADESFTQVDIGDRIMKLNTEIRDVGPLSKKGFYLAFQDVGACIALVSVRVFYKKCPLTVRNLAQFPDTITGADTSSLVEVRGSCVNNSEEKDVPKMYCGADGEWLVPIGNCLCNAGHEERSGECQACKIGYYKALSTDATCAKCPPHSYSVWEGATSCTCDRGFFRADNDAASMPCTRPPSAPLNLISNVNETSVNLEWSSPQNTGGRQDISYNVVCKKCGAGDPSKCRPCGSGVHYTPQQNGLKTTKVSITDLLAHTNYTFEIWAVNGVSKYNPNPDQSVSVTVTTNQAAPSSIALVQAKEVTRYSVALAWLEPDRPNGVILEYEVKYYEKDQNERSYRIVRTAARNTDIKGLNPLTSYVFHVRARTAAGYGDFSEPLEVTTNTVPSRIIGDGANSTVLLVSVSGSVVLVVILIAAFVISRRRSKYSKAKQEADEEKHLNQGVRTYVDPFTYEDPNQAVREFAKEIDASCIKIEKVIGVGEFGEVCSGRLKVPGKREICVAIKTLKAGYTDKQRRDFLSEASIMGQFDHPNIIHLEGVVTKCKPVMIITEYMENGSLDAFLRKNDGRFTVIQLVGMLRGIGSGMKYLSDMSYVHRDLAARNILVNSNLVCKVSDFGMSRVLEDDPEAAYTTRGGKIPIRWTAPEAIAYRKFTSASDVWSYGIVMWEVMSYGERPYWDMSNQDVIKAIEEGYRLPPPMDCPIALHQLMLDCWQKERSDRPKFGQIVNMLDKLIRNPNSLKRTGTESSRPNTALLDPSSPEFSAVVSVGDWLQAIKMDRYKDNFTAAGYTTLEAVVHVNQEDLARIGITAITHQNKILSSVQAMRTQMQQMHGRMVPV

[3] = target: Ephrin type-A receptor 4 (Homo sapiens) (UniProt P54764); details: at 10 µM
[4] = target: Ephrin type-A receptor 5 (Homo sapiens) (UniProt P54756); details: at 1 µM
Sequence of Ephrin type-A receptor 5 (Homo sapiens) (P54756 whole entry): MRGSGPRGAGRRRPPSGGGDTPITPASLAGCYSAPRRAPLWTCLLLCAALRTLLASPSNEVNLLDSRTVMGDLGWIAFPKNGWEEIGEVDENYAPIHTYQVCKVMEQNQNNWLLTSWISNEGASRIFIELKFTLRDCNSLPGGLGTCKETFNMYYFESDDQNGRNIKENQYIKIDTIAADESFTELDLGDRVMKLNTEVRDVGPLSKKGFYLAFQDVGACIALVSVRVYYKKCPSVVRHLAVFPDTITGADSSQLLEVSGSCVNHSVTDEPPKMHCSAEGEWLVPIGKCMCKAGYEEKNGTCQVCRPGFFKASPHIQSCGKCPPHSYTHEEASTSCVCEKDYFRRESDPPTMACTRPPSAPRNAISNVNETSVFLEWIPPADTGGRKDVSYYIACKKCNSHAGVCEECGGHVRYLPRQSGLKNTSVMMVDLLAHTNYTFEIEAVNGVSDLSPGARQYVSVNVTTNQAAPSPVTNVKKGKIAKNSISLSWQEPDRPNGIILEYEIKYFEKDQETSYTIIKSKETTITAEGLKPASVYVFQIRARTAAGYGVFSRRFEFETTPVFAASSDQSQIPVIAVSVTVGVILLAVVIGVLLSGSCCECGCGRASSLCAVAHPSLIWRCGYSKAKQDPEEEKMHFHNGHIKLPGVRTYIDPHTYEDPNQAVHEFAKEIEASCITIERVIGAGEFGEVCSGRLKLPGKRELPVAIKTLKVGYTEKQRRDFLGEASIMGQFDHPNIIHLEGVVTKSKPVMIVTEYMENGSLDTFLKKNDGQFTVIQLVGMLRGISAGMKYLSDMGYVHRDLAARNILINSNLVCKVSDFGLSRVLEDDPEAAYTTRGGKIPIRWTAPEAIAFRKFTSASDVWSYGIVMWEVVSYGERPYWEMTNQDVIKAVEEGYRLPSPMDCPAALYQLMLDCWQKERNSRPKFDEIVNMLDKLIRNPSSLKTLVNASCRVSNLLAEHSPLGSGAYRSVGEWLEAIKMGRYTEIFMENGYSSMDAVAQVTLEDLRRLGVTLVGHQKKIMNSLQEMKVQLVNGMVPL

[5] = target: Ephrin type-A receptor 5 (Homo sapiens) (UniProt P54756); details: at 10 µM
[6] = target: Ephrin type-A receptor 7 (Homo sapiens) (UniProt Q15375); details: at 1 µM
Sequence of Ephrin type-A receptor 7 (Homo sapiens) (Q15375 28-998 limits assumed): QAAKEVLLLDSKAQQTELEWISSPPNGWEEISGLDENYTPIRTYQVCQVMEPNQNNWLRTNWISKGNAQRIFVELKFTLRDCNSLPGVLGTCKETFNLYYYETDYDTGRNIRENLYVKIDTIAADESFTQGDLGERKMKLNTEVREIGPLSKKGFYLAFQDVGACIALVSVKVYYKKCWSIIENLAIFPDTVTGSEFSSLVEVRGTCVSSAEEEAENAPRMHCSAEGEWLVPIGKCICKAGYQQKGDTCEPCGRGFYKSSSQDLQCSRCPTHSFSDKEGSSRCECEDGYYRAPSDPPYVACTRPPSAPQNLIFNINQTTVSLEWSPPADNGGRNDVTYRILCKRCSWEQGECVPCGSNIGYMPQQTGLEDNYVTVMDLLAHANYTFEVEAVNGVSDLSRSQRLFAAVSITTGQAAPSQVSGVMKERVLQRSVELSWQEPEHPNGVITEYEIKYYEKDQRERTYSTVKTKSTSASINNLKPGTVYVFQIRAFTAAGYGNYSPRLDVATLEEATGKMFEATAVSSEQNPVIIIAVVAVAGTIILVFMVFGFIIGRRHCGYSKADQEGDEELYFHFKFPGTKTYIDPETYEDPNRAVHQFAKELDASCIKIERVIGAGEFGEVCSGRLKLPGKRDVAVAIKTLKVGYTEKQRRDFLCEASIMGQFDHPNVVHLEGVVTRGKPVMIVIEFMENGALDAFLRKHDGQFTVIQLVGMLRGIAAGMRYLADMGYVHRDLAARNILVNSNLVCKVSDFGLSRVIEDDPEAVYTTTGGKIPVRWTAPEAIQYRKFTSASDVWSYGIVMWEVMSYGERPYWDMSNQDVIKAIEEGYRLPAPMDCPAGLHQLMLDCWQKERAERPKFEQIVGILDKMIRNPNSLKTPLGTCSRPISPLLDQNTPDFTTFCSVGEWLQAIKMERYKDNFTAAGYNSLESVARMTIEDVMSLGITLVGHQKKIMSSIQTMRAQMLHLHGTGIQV

[7] = target: Ephrin type-A receptor 7 (Homo sapiens) (UniProt Q15375); details: at 10 µM
[8] = target: T2, Ephrin type-A receptor 8 (Homo sapiens) (UniProt P29322); details: at 1 µM
T2 sequence (whole entry): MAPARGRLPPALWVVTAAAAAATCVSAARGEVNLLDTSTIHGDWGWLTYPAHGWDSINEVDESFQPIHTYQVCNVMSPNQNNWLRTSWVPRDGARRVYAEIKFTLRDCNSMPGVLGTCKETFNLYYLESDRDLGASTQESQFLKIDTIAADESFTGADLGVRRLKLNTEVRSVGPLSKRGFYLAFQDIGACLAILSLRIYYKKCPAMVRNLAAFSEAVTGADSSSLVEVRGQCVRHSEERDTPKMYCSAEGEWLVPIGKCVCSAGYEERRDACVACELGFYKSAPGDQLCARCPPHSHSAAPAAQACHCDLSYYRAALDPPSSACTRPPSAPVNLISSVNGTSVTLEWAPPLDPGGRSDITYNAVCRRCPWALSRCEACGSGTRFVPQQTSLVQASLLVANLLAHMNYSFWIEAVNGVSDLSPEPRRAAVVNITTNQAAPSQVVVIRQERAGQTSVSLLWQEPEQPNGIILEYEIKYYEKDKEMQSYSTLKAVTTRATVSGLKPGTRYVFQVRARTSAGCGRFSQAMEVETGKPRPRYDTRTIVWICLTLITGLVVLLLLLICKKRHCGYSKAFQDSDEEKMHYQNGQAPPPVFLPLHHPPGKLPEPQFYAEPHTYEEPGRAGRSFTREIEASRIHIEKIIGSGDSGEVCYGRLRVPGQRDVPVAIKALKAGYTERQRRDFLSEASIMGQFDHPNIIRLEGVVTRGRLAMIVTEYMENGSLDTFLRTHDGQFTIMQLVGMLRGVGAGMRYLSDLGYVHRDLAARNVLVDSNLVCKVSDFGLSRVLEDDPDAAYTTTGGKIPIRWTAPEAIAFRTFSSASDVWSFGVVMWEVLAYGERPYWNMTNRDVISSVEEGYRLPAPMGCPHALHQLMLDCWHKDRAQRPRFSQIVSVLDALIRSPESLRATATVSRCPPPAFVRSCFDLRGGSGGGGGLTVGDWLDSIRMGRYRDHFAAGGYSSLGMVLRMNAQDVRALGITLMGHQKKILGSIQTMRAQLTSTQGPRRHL

[9] = target: T2, Ephrin type-A receptor 8 (Homo sapiens); details: at 10 µM
[10] = target: T3, Ephrin type-B receptor 1 (Homo sapiens) (UniProt P54762); details: at 1 µM
T3 sequence (whole entry): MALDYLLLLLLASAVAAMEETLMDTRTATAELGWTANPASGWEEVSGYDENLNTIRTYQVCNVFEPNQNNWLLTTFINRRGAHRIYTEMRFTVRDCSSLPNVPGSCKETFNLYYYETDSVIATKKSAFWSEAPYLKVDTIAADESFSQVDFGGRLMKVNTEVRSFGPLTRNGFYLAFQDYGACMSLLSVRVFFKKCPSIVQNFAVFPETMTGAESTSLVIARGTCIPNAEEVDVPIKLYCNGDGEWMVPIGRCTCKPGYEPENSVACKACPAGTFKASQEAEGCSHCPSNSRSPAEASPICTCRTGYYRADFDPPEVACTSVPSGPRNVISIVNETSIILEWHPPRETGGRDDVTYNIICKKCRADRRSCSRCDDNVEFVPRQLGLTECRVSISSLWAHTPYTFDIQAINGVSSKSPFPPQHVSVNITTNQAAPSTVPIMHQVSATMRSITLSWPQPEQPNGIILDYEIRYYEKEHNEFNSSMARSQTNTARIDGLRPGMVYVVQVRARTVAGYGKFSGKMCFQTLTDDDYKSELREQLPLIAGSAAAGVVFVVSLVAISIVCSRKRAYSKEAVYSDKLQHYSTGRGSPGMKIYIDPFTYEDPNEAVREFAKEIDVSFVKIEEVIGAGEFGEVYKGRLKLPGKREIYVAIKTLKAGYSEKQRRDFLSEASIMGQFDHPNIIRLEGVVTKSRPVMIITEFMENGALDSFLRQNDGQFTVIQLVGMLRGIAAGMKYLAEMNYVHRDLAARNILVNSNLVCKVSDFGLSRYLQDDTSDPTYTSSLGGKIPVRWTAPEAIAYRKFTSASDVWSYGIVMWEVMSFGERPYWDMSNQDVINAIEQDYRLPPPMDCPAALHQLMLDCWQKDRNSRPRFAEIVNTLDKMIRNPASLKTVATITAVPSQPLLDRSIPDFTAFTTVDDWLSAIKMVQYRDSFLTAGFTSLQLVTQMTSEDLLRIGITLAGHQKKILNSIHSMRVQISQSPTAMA

[11] = target: T3, Ephrin type-B receptor 1 (Homo sapiens); details: at 10 µM
[12] = target: T4, Ephrin type-B receptor 2 (Homo sapiens) (UniProt P29323); details: at 1 µM
T4 sequence (whole entry): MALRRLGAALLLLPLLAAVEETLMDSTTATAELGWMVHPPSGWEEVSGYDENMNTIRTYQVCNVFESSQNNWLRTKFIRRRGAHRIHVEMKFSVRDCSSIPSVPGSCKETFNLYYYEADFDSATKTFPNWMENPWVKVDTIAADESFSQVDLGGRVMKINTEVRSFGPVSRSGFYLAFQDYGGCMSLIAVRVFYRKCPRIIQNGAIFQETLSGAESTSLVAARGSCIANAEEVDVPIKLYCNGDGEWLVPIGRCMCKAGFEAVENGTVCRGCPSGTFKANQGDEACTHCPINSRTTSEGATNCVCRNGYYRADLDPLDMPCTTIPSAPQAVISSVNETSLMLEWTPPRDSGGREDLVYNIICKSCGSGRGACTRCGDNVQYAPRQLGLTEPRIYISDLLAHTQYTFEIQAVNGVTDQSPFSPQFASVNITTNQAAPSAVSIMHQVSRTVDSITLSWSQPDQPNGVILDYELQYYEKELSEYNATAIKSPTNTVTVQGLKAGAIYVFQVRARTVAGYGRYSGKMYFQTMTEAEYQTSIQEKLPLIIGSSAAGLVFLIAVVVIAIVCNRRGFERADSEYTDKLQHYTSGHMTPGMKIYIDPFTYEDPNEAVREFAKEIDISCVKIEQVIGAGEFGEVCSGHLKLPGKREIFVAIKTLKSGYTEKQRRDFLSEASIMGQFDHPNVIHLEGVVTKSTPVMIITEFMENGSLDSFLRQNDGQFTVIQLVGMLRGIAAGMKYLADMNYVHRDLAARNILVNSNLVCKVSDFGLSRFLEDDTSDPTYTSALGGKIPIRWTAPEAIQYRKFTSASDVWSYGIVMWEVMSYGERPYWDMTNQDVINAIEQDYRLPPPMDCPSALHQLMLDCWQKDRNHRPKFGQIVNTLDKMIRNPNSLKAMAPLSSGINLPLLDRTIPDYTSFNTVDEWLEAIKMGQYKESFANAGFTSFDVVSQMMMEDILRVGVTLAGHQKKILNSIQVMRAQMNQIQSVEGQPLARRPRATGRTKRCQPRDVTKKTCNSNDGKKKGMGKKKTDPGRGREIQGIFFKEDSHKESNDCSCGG

[13] = target: T4, Ephrin type-B receptor 2 (Homo sapiens); details: at 10 µM
[14] = target: T5, Ephrin type-B receptor 3 (Homo sapiens) (UniProt P54753); details: at 1 µM
T5 sequence (whole entry): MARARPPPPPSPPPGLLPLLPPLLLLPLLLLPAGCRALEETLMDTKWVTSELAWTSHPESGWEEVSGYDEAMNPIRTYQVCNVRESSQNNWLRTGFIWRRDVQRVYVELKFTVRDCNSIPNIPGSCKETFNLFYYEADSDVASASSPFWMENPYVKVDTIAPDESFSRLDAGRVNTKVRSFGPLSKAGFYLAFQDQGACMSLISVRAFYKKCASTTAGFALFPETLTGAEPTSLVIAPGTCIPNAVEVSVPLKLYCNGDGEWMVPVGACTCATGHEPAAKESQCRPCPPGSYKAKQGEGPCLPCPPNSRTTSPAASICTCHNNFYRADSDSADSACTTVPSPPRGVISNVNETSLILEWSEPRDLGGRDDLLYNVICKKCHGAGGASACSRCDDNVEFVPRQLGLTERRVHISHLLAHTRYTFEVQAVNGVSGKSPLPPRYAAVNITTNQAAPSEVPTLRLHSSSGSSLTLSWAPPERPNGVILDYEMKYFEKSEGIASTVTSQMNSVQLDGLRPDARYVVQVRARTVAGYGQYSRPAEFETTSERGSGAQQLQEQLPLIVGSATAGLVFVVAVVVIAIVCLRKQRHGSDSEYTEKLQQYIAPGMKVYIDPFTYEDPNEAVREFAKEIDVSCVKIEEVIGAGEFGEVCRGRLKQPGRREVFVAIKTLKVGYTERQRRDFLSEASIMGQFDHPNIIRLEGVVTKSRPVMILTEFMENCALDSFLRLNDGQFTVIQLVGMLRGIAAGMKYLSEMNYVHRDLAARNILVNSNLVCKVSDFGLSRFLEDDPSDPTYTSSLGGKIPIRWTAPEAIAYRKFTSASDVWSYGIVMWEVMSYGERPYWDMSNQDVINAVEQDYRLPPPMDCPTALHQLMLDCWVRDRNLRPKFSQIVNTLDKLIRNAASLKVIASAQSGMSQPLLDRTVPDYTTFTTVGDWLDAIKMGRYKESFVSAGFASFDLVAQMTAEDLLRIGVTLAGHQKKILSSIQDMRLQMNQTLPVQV

[15] = target: T5, Ephrin type-B receptor 3 (Homo sapiens); details: at 10 µM
[16] = target: T6, Ephrin type-B receptor 4 (Homo sapiens) (UniProt P54760); details: at 1 µM
T6 sequence (whole entry): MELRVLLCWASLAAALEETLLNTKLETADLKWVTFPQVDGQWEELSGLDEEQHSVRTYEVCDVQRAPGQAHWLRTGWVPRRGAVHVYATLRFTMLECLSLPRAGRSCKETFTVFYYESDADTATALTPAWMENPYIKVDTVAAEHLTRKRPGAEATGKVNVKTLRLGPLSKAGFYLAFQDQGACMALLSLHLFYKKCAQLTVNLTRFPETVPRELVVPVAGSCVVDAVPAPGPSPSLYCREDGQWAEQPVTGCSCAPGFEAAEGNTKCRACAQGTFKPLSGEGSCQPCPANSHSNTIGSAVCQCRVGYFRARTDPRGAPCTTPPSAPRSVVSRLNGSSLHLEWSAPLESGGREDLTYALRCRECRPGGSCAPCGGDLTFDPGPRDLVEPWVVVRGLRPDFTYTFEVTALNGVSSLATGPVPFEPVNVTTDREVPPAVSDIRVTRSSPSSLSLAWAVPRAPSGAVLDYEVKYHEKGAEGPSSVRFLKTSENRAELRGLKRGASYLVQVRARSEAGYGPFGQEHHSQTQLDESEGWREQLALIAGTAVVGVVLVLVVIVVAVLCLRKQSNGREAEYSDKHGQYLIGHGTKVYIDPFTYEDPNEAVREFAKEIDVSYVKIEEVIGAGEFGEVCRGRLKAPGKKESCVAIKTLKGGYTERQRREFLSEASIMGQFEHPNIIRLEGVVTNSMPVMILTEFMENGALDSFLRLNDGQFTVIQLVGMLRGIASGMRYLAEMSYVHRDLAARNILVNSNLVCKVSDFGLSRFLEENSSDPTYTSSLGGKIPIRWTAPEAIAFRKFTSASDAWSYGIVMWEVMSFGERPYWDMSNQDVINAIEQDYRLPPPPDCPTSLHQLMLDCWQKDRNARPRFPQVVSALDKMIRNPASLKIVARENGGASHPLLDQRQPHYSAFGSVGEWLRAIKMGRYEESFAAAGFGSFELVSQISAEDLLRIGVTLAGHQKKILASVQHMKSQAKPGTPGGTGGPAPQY

[17] = target: T6, Ephrin type-B receptor 4 (Homo sapiens); details: at 10 µM
[18] = target: Receptor tyrosine-protein kinase erbB-4 (Homo sapiens) (UniProt Q15303); details: at 1 µM
Sequence of Receptor tyrosine-protein kinase erbB-4 (Homo sapiens) (Q15303 whole entry): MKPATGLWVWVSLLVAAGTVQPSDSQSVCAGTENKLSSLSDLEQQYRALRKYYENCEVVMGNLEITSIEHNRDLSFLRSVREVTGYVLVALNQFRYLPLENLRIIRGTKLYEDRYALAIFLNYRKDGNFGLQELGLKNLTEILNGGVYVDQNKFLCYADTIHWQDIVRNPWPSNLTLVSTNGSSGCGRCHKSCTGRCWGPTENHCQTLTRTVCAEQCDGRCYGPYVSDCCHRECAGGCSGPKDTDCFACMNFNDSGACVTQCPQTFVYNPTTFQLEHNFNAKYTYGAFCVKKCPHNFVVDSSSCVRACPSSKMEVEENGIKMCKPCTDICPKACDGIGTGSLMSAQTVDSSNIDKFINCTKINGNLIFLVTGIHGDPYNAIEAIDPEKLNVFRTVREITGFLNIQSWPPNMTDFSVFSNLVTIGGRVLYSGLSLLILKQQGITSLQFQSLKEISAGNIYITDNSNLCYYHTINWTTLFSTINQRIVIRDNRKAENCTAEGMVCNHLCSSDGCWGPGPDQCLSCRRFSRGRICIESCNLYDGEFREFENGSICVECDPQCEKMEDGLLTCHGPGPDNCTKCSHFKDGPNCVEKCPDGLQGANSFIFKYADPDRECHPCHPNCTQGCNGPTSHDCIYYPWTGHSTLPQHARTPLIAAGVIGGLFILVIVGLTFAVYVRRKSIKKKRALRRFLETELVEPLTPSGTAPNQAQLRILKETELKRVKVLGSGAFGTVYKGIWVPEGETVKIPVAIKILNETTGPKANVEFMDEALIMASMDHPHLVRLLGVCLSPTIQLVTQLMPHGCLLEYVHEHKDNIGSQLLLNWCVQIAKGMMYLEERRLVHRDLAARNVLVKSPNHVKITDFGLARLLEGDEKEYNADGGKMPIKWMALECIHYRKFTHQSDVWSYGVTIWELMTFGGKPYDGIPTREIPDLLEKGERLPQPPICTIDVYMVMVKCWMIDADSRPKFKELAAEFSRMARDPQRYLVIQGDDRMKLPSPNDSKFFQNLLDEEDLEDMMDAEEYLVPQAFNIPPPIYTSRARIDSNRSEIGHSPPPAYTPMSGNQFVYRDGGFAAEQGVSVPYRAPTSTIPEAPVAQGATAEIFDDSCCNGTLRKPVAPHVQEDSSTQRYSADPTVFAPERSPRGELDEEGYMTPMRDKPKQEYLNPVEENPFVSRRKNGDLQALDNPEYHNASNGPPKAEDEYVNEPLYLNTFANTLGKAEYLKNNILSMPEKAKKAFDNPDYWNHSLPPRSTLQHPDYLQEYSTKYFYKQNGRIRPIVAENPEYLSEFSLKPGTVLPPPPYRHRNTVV

[19] = target: Receptor tyrosine-protein kinase erbB-4 (Homo sapiens) (UniProt Q15303); details: at 10 µM
[20] = target: Focal adhesion kinase 1 (Homo sapiens) (UniProt Q05397); details: at 1 µM

Cc1nc2cc3nc(-c4cccs4)cnc3cc2n1C
residual activity [1]: 94% | residual activity [2]: 115% | residual activity [3]: 96% | residual activity [4]: 107% | residual activity [5]: 114% | residual activity [6]: 104% | residual activity [7]: 90% | residual activity [8]: 111% | residual activity [9]: 96% | residual activity [10]: 103% | residual activity [11]: 91% | residual activity [12]: 117% | residual activity [13]: 107% | residual activity [14]: 107% (inactive) | residual activity [15]: 124% | residual activity [16]: 108% | residual activity [17]: 119% | residual activity [18]: 116% | residual activity [19]: 113% | residual activity [20]: 80%
